HEK293 tox: qHTS of GLP-1 Receptor Inverse Agonists: Cytotox Screen | 410,000 compounds, 0.13% hits | Potency, µM (doses to about 38.3 µM), for the others: top-dose activity change, negative = inhibition, most hits filed as inhibitors | HEK293 cAMP-luciferase reporter cells, luminescence, 24 h;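 note: loss of luciferase light is scored as toxicity; % is set by controls: 0 for no effect and ±100 for the full control effect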
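MLSMR compounds, 24 hr on cells at 37 deg C/5% CO2; luminescence after luciferase reagent (12 min RT). Inhibition counted as the undesired cytotoxic outcome.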
RORg inh: qHTS for inhibitors of ROR gamma transcriptional activity. Nuclear receptor ROR-gamma (Mus musculus), P51450. Drosophila S2 Gal4-RORgamma UAS-luciferase reporter, 20 h. Potency, µM (series often up to 53.6 µM), without a hit: top-dose activity change, negative = inhibition, actives largely listed as inhibitors. 310,000 compounds, 5.4% hits; note: % is set by controls: 0 for no effect and ±100 for the full control effect; nearly all actives have a fitted effect of over 60% in size
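Using a luciferase readout, inhibitors were identified by reduced reporter activity in Drosophila cells coexpressing a copper-inducible Gal4–ROR gamma fusion and UAS-driven Photinus luciferase, incubated 20 hr after 700 uM copper sulfate.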
VP16 counter: VP16 counterscreen qHTS for inhibitors of ROR gamma transcriptional activity; Potency, µM (top dose mostly 53.6 µM), inactives show top-dose activity, negative = inhibition, usual class: inhibitors; Drosophila S2 Gal4-VP16 UAS-luciferase, luminescence, 20 h; 310,000 compounds, 3.5% hits;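 note: Gal4-VP16 expression switched on by copper sulfate through the metallothionein promoter; % is set by controls: 0 for no effect and ±100 for the full control effect; nearly all actives have a fitted effect of over 50% in size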
GLP-1R inv ag: qHTS of GLP-1 Receptor Inverse Agonists (Inhibition Mode). Glucagon-like peptide 1 receptor (Homo sapiens), P43220. HEK293 GLP-1R CRE-luciferase, luminescence, 24 h; GLP-1R form is constitutively active. Potency, µM (series often up to 38.3 µM), for inactives: at the top dose activity change, negative = inhibition, actives largely listed as inhibitors. 410,000 compounds, 1.6% hits; note: % is set by controls: 0 for no effect and ±100 for the full control effect; nearly all actives have a fitted effect of over 55% in size
Target sequence (P43220 whole entry, looked up): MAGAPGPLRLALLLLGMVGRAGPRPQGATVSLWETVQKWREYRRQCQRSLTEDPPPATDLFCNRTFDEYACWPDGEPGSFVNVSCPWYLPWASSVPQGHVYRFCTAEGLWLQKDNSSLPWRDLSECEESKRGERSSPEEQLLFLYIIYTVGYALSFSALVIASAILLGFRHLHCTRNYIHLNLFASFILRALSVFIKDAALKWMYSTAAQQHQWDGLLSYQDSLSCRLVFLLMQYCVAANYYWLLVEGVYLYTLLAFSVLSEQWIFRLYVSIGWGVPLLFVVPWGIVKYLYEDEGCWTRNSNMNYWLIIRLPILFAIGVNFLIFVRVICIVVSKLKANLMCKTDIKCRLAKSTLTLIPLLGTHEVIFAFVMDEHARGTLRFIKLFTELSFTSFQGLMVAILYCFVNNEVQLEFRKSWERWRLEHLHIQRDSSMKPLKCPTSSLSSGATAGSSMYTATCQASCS
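Luminescence readout: a drop in cAMP-driven luciferase signal flags inverse agonism at a constitutively active GLP-1R stably expressed in HEK293. Compound exposure lasted 24 hr at 37 deg C, 5% CO2.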
GLP-1R agonist: qHTS of GLP-1 Receptor Agonists. HEK293 GLP-1R CRE-luciferase, luminescence, 4-6 h; cells express a hypersensitive GLP-1R form. Potency, µM (doses to about 45.6 µM), without a hit: top-dose activation, hits mostly activators. 380,000 compounds, 0.007% hits; note: % of control where 0% means no effect
* marks the source's active call; other numbers are inactive results; i = inactive; ? = inconclusive; / = no result shown; [ ] = remark or other dose. This is a sample that favours compounds with a hit; in the whole collection about 5.9% have one here. Calls come from the whole dose curve; as a rule, active = well fitted curve in the direction sought with a large enough effect; inconclusive = small, poorly fitted or top-dose-only effect, or another doubt; inactive = no such curve, though single readings can be large; an effect the other way counts as inactive or inconclusive. Potency is the fitted concentration of half-maximal effect.

SMILES | HEK293 tox | RORg inh | VP16 counter | GLP-1R inv ag | GLP-1R agonist
COC(=O)c1cccc(NC(=S)NCc2ccc(Cl)cc2)c1 | -14% | ? | 4%[0.365 µM] | ? | -2%
COc1cnc(-c2ccccn2)nc1Oc1ccc(Cl)c2ccccc12 | ? | 1.3µM* | 7.9µM* | 0% | 14%
CCN(CC)S(=O)(=O)c1ccc(C)c(NC(=S)N2CCN(Cc3ccc4c(c3)OCO4)CC2)c1 | -21% | 11µM* | 22µM* | ? | 6%
O=C(Nc1ccc(Cl)c(Cl)c1)Nc1ccon1 | ? | 23% | -10% | 7.9µM* | 5%
CCCn1c(N)c(C(=O)CSc2ncn[nH]2)c(=O)n(C)c1=O | -21% | / | / | -17% | 1%
O=C(CP(=O)(c1ccccc1)c1ccccc1)Nc1nc2ccc(Cl)cc2s1 | -1% | 6% | 3% | 11µM* | 0%
COc1ccc(-c2ccc(OC)c(C3C4C=CCCC4(C)C(=O)N3Cc3ccccc3)c2)cc1OC (centres undefined) | / | 44% | -19% | / | /
CCOC(=O)C1CCN(c2nc3c(S(=O)(=O)c4ccc(Br)cc4)nnn3c3ccsc23)CC1 | 0% | / | / | 4% | /
COc1cc2c(cc1OC)C(c1ccc(-c3cc(Cl)ccc3Cl)o1)=NCC2 | 14% | 0% | -1% | 10% | 22%
C=C1N[C@]2(C(=O)COC(C)=O)[C@@H](C[C@H]3[C@@H]4CCC5=CC(=O)C=C[C@]5(C)[C@H]4[C@@H](O)C[C@@]32C)O1 | / | 6% | 1% | / | 6%
COc1cc(/C=N/Nc2nncc3ccccc23)cc(OC)c1OC | ? | ? | 11µM* | 7% | 0%
COCC(=O)Nc1nc2n(n1)C(c1ccc(OC)cc1)CC(c1ccc(OC)cc1)N2 (centres undefined) | -10% | 17% | 1% | 0% | 0%
COc1cc(C(=O)Oc2ccccc2/C=N/NC(=O)c2ccc(C)c(Cl)c2)cc(OC)c1OC | ? | 5µM* | ? | -2% | -4%
COc1ccc(C(=O)NC(=S)N2CCNC(=O)C2)cc1Br | 8% | 16µM* | ? | 47% | 17%
O=C(Cc1ccc(Br)cc1)N1CCN(c2ccccc2O)CC1 | -21% | 25% | ? | 11µM* | 1%
Nc1c2ccccc2nc2c(O)cccc12 | / | 28%[16.9 µM] | 3%[17 µM] | / | /
Cc1ccc(C2CCN(C(=S)Nc3cccc(C)c3)C2)cc1 (centres undefined) | ? | 7.9µM* | -7% | ? | 16%
CCOC(=O)c1[nH]cnc1C(=O)Nc1ccc(C)cc1 | 7% | 13µM* | ? | 29% | 1%
Cc1sc2ncn(CC(=O)N3CCN(c4ccc(Cl)cc4)CC3)c(=O)c2c1S(=O)(=O)N1CCN(c2ncccn2)CC1 | -1% | / | / | -22% | -5%
CCc1cccc2nc3c(c([Si](C)(C)C)c12)Cn1c-3cccc1=O | / | 42% | 1% | / | /
NC(=S)N=Nc1c(O)n(CCCl)c2ccccc12 | ? | 1µM* | 3.2µM* | 2.8µM* | 23%
CCc1cc(-c2n[nH]c(C)c2-c2ccc3c(c2)OCCO3)c(O)cc1O | / | 13µM* | ? | / | /
Cc1ccccc1CN1C(=O)c2ccccc2S(=O)c2ccc(C(=O)N3CCOCC3)cc21 (centres undefined) | -12% | / | / | 16% | -1%
Clc1ccc(CNc2nc(CN3CCOCC3)nc3scc(-c4ccccc4)c23)cc1 | ? | 11µM* | 8.9µM* | 3.2µM* | -3%
COc1ccc(C2/C=C\CN(C(=O)C3CCCC3)[C@H](Cc3ccccc3)C(=O)N2Cc2ccc(F)cc2)cc1 (some centres undefined) | 6% | -15% | 7% | 4.5µM* | -3%
SMILES | HEK293 tox | RORg inh | VP16 counter | GLP-1R inv ag | GLP-1R agonist
CCCCNc1nc(Oc2ccc(=O)n(C)n2)nc(N(C)C)n1 | 7% | / | / | -2% | /
C[Se]CC[C@H](N)C(=O)O | / | 30% | 0% | / | 1%
Cc1cccc(N2CCN(C(=O)c3ccc(S(=O)(=O)N(C)c4ccccc4)cc3)CC2)c1C | -25% | / | / | 1µM* | 3%
O=Cc1cn(-c2ccccc2)nc1-c1ccc(F)cc1 | -9% | 32% | -2% | 24% | -4%
NC(=O)c1nsc(C(=O)N(Cc2ccc(F)cc2)C(C(=O)NC2CCCC2)c2ccco2)c1N (centres undefined) | 2% | 20% | -1% | -11% | 3%
Cn1c(C(=O)N2CCN(C(=O)c3ccco3)CC2)cc2c(=O)n3ccccc3nc21 | i | 25% | 14µM* | 23% | 13%
COCCSc1nnc(NC(=O)c2ccc3c(c2)OCO3)s1 | 2% | ? | 25% | 18% | -3%
CCOC(=O)c1c(-c2ccccc2)csc1NC(=O)CSc1nncs1 | 0% | 28% | ? | ? | 0%
CC(/C=C/c1ccccc1)=N\NC(=O)c1ccc(Br)cc1 | 16% | 0.5µM* | 0.89µM* | -22% | 0%
COc1ccc(OC)c(S(=O)(=O)Nc2ccc(O)c3ccccc23)c1 | -29% | 10µM* | 4%[0.365 µM] | -2% | -24%
CCCOc1ccc(-c2c(C(=O)N/N=C/c3ccc(C)o3)nnn2-c2nonc2N)cc1 | -1% | 3.5µM* | 5.6µM* | 1% | 1%
Cc1nn(-c2nnc(C)c(=O)[nH]2)c(C)c1SCC(=O)Nc1ccc(F)cc1 | -14% | ? | 10% | 4% | -2%
COc1ccc(N/N=C(/N=Nc2nc(C)cc(=O)[nH]2)c2ccccc2)cc1 | 4µM* | ? | 5µM* | ? | 0%
CC(=O)Nc1cccc(-c2ccnc3c2CC(C)(C(=O)Nc2cccc(C(F)(F)F)c2)O3)c1 (centres undefined) | -34% | / | / | 11µM* | 2%
CC(C)C[C@@H](CC(=O)N[C@@H](CCC(=O)O)CC(=O)O)NC(=O)[C@@H]1CCCC[C@H]1NC(=O)C[C@@H](NC(=O)C[C@H](Cc1ccccc1)NC(=O)[C@@H]1CNCC[C@H]1N)C(C)C | / | 5% | -25% | / | /
CC(C(=O)Nc1cccc([N+](=O)[O-])c1)N1CCN(C/C=C/c2ccccc2)CC1 (centres undefined) | -28% | 16% | 7% | 10µM* | 11%
CC(C)CCn1c(Sc2nc3ccccc3o2)nc2c1c(=O)[nH]c(=O)n2C | 5% | -23% | ? | 4.5µM* | 0%
CC1=C(c2ccc(C)c(C)c2)S(=O)(=O)N(Cc2ccc(C(=O)Nc3cc(F)ccc3F)cc2)C1=O | -1% | / | / | 6% | /
N#C/C(=C1/SCC(c2ccccc2Cl)S1)n1ccnc1 (centres undefined) | / | 44%[10 µM] | -23% | / | ?
O=C(CCC1CCN(Cc2ccccc2)CC1)c1ccc2c(c1)NCCCC2 | / | / | / | / | 1%
C=C[C@@]1(C)CC[C@H](O)[C@H]2C(=O)CCC[C@@H]21 | / | -7% | -3% | / | /
CN(Cc1ccccc1N1CCCC1)C(=O)c1cc2cc(Cl)ccc2o1 | 2% | / | / | ? | 7%
O=[N+]([O-])c1cc(C(F)(F)F)ccc1N1CCN(CCO)CC1 | 9% | 10% | -1% | -3% | 10%
C=CCn1c(C(CC)CC)nc2ccccc21 | -23% | 6.3µM* | -14% | -32% | 7%
CC(C)[C@@H](CC(=O)N[C@@H]1CCCC[C@H]1C(=O)N[C@H](CC(=O)N[C@@H](CCC(=O)O)CC(=O)O)Cc1c[nH]c2ccccc12)NC(=O)C[C@H](CO)NC(=O)[C@@H]1CCCC[C@H]1N | / | 2% | 2% | / | /
COc1ccc(C(=O)CNc2ccc3ccccc3c2)cc1 | 10% | 13µM* | ? | -4% | 5%
COc1ccc(NC(=O)N2CCCC3(CCN(S(C)(=O)=O)CC3)C2)cc1 | / | -2% | -2% | / | /
